Holding throughout (parameters): scale not given: direction of the effect not stated beside the values
Assay [1] addresses Protein translocase subunit SecA (Escherichia coli (strain K12)) (UniProt P10408). In words: Assay to Identify E. coli SecA ATPase Inhibitors. It counts as functional. Conditions: 30 µM.
Assay [2] deals with T1, Ubiquitin-activating enzyme e1, putative (Leishmania donovani (strain BPK282A1)) (UniProt E9BSI1).
T1 sequence (whole entry): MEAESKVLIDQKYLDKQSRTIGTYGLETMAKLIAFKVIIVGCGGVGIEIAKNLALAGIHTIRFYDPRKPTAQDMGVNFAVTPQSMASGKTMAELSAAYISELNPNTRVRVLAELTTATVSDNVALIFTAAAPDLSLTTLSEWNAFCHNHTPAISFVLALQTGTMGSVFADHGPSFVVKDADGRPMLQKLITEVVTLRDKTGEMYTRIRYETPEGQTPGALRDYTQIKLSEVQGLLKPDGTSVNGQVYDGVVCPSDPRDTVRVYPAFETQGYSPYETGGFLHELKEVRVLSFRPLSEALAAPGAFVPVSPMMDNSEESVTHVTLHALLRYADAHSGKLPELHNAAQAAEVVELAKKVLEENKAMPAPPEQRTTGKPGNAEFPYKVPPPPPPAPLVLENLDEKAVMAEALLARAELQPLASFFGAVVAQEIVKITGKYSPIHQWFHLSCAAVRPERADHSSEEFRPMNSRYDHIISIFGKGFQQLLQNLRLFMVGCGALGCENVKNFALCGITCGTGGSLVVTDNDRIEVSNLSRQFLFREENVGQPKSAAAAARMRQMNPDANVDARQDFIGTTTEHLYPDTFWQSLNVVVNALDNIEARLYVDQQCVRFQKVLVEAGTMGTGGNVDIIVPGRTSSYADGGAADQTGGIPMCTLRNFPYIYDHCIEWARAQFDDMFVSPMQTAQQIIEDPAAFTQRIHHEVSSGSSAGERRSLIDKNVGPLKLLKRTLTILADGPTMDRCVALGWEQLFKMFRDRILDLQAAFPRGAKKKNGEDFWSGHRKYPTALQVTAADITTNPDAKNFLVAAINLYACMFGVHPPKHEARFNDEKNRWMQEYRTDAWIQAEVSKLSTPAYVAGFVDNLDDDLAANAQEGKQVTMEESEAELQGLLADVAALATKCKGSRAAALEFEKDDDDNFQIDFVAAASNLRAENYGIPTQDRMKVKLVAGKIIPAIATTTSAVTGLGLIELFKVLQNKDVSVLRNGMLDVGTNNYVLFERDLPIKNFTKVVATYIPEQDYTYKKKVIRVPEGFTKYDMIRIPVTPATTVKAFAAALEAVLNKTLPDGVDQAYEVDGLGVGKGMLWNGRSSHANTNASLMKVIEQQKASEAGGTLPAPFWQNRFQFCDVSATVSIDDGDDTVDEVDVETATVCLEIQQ
In words: Leishmania donovani Ubiquitin Activating Enzyme (LdE1). It counts as functional. The conditions noted are these: 30 µM.

Assay [3] has as its target AMP-activated protein kinase, AMPK (Homo sapiens) (UniProt P54646+O43741+P54619+Q9UGJ0+Q9Y478+Q13131+Q9UGI9). In words: AMP-dependent Kinase enzyme assay. An in vitro enzyme assay that detects ADP turnover that is directly proportional to AMPK activity. This uses naive AMPK that is activated during the assay with MK-8722. It counts as functional. The conditions noted are these: 30 µM.

Assay [4] addresses Sialic acid-binding Ig-like lectin 9 (Homo sapiens) (UniProt Q9Y336). Kind of assay: Hs-Siglec9 ALPHAscreen SOP 20170721. The conditions noted are these: 10 µM.
The subject of assay [5] is Trypanosoma cruzi. Kind of assay: Trypanosoma cruzi phosphomannomutase and mannose-1-phosphate guanylyltransferase assay. It counts as functional. The conditions noted are these: 10 µM.
Assay [6] concerns the target T2, Arginase-2, mitochondrial (Homo sapiens) (UniProt P78540).
T2 sequence (whole entry): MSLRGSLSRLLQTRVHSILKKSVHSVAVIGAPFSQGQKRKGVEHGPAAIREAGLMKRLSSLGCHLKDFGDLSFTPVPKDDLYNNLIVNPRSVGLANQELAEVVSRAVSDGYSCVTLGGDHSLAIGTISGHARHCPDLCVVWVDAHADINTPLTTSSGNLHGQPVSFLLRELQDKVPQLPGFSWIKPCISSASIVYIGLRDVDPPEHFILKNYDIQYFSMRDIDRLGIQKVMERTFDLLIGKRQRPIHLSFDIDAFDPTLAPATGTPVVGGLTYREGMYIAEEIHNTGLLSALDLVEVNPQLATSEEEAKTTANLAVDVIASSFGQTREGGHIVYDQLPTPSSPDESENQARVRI
Kind of assay: in vitro enzyme assay to detect the production of urea directly proportional to the activity of Arginase II. Further: in the data most compounds retested in dose-response had high values. It counts as functional. The conditions noted are these: 33.3 µM.

For assay [7], the target named is T3, Proteasome subunit beta (Trypanosoma cruzi) (UniProt O96673).
T3 sequence (whole entry): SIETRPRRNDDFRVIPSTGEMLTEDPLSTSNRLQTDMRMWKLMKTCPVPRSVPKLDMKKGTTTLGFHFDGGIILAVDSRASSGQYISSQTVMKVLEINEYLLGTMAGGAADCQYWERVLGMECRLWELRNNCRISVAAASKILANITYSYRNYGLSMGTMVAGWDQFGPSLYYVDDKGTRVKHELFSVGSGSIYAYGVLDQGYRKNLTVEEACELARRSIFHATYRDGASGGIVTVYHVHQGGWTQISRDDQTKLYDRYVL
In words: Trypanosoma cruzi proteasome chymotrypsin-like activity (TcProtChymo) assay. Further: in the data most compounds retested in dose-response had high values. Conditions: 9.37 µM. It counts as functional.

For assay [8], the species on record is Homo sapiens. Kind of assay: To identify inhibition of the IFN signalling (Jak-Stat) pathway via expression of an eGFP reporter gene under the control of an IFN-stimulated response element (ISRE) containing MxA promoter. It counts as functional. The conditions noted are these: 30 µM. Background: In a reporter assay the amount or activity of a reporter protein is the signal.

Assay [9] has as its target T4, Tyrosyl-tRNA synthetase, putative (Trypanosoma cruzi (strain CL Brener)) (UniProt Q4DSP6).
T4 sequence (whole entry): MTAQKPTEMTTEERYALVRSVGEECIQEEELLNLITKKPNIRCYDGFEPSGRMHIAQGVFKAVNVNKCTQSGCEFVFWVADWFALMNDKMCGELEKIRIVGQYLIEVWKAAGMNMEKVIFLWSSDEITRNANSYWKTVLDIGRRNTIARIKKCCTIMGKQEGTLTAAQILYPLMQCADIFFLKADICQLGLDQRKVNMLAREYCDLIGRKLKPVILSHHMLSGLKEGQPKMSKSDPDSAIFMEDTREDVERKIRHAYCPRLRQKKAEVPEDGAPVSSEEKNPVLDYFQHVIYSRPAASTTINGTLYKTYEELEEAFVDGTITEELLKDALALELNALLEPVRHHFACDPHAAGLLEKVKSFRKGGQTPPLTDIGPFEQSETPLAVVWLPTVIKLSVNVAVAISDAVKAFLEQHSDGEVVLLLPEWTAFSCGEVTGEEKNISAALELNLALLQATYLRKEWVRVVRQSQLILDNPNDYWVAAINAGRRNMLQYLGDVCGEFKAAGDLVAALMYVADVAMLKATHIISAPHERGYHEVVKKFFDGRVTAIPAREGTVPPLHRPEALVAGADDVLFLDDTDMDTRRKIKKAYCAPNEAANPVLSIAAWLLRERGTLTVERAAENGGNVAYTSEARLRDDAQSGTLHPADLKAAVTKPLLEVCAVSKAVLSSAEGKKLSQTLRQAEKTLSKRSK
Kind of assay: Trypanosoma cruzi tyrosyl tRNA synthetase (TcYRS) _High Tyrosine SOP. Further: in the data most compounds retested in dose-response had high values. It counts as functional. The conditions noted are these: 30 µM.

In assay [10] the target is T4, Tyrosyl-tRNA synthetase, putative (Trypanosoma cruzi (strain CL Brener)). In words: Trypanosoma cruzi tyrosyl tRNA synthetase (TcYRS) SOP. It counts as functional. The conditions noted are these: 30 µM.
Assay [11] concerns the target Chromo domain-containing protein 1 (Saccharomyces cerevisiae (strain ATCC 204508 / S288c) (Baker's yeast)) (UniProt P32657). Kind of assay: ScCHD-1 Enzyme Inhibition Assay. Further: in the data most compounds retested in dose-response had high values. Conditions: 30 µM. It counts as functional.

For some of these results: Results with a measured potency or affinity are listed apart.

Chain of Chromo domain-containing protein 1 (Saccharomyces cerevisiae (strain ATCC 204508 / S288c) (Baker's yeast)) (P32657 whole entry, the tested form may be a part): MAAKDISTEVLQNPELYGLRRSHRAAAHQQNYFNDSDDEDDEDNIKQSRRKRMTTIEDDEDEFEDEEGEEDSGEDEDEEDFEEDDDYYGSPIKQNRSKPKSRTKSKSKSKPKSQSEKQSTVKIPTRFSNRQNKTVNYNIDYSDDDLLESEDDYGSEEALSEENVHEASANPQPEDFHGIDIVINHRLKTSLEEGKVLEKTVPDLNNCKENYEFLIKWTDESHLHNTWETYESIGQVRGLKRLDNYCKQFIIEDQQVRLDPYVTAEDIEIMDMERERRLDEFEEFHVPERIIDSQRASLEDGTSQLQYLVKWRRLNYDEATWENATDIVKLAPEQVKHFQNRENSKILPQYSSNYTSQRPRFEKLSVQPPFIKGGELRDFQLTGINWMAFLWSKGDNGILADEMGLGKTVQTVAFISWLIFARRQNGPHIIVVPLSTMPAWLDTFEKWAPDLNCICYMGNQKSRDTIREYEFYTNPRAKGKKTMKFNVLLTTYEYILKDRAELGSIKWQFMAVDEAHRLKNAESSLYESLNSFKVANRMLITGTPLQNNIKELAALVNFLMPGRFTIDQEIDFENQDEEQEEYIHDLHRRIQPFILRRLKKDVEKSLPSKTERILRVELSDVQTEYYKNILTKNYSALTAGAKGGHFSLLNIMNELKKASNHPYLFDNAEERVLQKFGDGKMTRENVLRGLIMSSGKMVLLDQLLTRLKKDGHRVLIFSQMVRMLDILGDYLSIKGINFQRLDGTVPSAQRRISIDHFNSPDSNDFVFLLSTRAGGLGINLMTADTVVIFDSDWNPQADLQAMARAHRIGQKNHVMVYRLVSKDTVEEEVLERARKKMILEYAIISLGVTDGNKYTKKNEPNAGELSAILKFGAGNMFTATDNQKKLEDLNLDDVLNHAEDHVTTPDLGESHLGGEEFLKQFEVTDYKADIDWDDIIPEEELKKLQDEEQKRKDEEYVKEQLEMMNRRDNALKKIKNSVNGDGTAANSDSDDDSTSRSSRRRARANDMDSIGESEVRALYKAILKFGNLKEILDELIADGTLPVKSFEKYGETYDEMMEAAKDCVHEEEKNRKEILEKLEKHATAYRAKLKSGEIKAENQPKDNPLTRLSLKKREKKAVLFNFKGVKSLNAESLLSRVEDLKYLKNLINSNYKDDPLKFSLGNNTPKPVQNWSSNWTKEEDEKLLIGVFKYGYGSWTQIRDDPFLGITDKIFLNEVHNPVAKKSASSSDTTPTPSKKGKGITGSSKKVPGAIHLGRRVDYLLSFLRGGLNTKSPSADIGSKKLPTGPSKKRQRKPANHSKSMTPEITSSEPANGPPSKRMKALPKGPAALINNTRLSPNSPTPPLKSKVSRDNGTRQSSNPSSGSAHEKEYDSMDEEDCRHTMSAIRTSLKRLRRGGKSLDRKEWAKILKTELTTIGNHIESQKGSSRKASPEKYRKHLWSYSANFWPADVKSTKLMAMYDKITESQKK
Chain of Sialic acid-binding Ig-like lectin 9 (Homo sapiens) (Q9Y336 whole entry): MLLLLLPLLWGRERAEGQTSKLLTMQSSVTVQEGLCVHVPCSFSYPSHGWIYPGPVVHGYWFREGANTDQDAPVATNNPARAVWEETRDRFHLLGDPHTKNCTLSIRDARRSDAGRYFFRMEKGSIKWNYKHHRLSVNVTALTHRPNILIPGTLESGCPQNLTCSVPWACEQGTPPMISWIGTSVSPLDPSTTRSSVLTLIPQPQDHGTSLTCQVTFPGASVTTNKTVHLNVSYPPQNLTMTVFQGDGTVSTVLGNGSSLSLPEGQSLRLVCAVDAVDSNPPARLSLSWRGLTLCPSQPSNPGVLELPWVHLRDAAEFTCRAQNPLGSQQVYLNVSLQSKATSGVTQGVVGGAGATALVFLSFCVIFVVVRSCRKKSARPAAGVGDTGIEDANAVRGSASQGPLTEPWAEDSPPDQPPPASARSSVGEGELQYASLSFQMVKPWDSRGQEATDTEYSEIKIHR
Chain of Protein translocase subunit SecA (Escherichia coli (strain K12)) (P10408 whole entry): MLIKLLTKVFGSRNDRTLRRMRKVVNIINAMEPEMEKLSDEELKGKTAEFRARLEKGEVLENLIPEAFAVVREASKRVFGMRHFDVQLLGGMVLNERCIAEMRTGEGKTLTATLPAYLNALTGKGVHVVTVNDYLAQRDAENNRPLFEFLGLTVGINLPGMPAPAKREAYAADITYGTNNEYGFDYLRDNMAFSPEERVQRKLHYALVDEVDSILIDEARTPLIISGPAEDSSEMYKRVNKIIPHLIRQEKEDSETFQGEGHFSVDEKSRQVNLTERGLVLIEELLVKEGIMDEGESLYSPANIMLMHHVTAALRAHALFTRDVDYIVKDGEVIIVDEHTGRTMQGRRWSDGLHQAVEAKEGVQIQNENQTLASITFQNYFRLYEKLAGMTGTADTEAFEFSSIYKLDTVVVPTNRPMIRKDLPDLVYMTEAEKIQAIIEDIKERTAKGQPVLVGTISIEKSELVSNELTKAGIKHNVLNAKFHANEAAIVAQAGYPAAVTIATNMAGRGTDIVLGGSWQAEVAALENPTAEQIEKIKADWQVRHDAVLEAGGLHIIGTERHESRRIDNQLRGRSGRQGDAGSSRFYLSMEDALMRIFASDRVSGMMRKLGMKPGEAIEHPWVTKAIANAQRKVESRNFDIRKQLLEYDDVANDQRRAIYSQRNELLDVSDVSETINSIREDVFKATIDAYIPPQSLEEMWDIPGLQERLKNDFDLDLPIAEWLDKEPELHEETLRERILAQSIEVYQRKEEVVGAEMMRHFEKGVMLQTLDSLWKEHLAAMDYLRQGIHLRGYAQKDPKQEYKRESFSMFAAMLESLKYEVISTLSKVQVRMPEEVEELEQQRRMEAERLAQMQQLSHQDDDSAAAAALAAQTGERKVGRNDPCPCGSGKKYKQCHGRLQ

Turning to `N#Cc1cccnc1NCc1cccnc1N1CCC(C(N)=O)CC1`, the Percent Effect in [1] was -4.85%; in assay [2] it was 8.11%; in assay [3], -4.32%; in [4] it was 8.48%; in assay [5] it was 0.293%; in assay [6], -0.744%. For the same compound, the Percent Effect in assay [7] amounted to 12.3%; in [8], 3.17%; in assay [9], 3.23%; in assay [10], 13.6%; in [11], 1.32%.
Turning to `CCCNC(=O)COc1ccc(C)cn1`, the Percent Effect in [1] was -4.18%; in assay [2], 11%; in assay [3], -5.89%; in assay [4] it was 4.96%; in assay [5] it was 4.76%; in assay [6] it was -0.798%. Moreover, the Percent Effect is 6.59% in [7]; -7.03% in assay [8]; 6.25% in assay [9]; -3.7% in assay [10]; -11.8% in assay [11].
For the compound `CCCc1noc(CCC(=O)NC(C)c2nnc3n2CCCCC3)n1` (stereo unspecified), the Percent Effect is -0.578% in assay [1]; 8.11% in assay [2]; -6.02% in [3]; 5.58% in assay [4]; -2.64% in assay [5]; 5.21% in assay [6]. Moreover, the Percent Effect in [7] is 19.5%; in assay [8], 3.01%; in assay [9], 3.23%; in [10], 8.64%; in assay [11], -5.75%.
On to `COCC(=O)N1Cc2cn(C)nc2C(COc2cccnc2)C1` (stereo unspecified), for which the Percent Effect was 1.2% in assay [1]; 15.6% in [2]; 0.672% in assay [3]; -9.95% in assay [4]; -0.493% in assay [5]; 7.1% in assay [6]. The Percent Effect in assay [7] is 10.4%; in [8] it was 35.1%; in assay [9], 1.06%; in [10], 6.41%; in assay [11] it was -9.03%.
Take `CN(Cc1ccco1)C(=O)[C@H]1CSCN1C(=O)OC(C)(C)C`: the Percent Effect was -4.45% in [1]; 15.8% in assay [2]; -5.01% in assay [3]; 13.2% in assay [4]; 5.7% in assay [5]; -4.32% in assay [6]. Besides, the Percent Effect is 8.21% in assay [7]; -0.327% in assay [8]; 4.43% in assay [9]; 13.6% in assay [10]; -3.35% in assay [11].
With `CCc1nnc2n1CCN(C(=O)c1cc(Br)c[nH]1)C2`, the Percent Effect in assay [1] is -5.48%; in assay [2], 23.4%; in assay [3], -0.82%; in [4], 9.55%; in assay [5], 8.05%; in assay [6] it was -1.78%. The Percent Effect in [7] is 13%; in assay [8], -20.8%; in assay [9], 9.71%; in assay [10] it was 19.5%; in [11], -10.3%.
For `COCCNC(=O)[C@@H]1CC[C@@H]2[C@@H](CCN2Cc2cnn(C)c2)O1`, the Percent Effect in assay [1] is -1.36%; in assay [2] it was 13.3%; in assay [3], -7.81%; in [4], 2.22%; in assay [5], -0.386%; in assay [6], -43.5%. Moreover, the Percent Effect in assay [7] was 9.74%; in assay [8], 2.61%; in assay [9], 3.12%; in assay [10], 10%; in assay [11], -7.85%.
On to `CC(C)Oc1cccc(C(=O)C2CCCN(C(=O)c3ccccn3)C2)c1` (stereo unspecified), for which the Percent Effect in [1] is -2.58%; in [2] it was 0%; in assay [3], -1.81%; in [4], 4.35%; in assay [5] it was -2.12%; in [6] it was -1.91%. In addition, the Percent Effect in assay [7] was 14.3%; in assay [8], 5%; in [9], 0.529%; in [10] it was 2.44%; in [11], -1.58%.
For the compound `COc1cccc2c1ccn2CCC(=O)N1CCCC(C(=O)O)C1` (stereo unspecified), the Percent Effect in assay [1] was -4.55%; in assay [2] it was 5.26%; in [3] it was -2.19%; in assay [4], -4.72%; in [5], -9.64%; in assay [6] it was 2.37%. The Percent Effect in assay [7] was 11.2%; in [8], 12.8%; in assay [9], -3.19%; in assay [10], 0%; in assay [11], -6.61%.
As to `CCOc1cc(C)nc(N2CCN(Cc3nccn3C)CC2)n1`, the Percent Effect in [1] is 0.029%; in [2] it was 4.17%; in assay [3] it was -6.46%; in [4] it was 13.8%; in assay [5] it was 0.875%; in assay [6], 12.4%. The Percent Effect in assay [7] is 11.2%; in assay [8], 4.49%; in assay [9], 5.26%; in assay [10] it was 7.69%; in [11] it was -4.66%.
On to `Cc1ccc(CC(=O)N(C)CC2(O)CCN(c3ccccn3)C2)s1` (stereo unspecified), for which the Percent Effect is -3.85% in [1]; -1.35% in assay [2]; 12.4% in [3]; -1.42% in [4]; 0.198% in [5]; -2.09% in assay [6]. For the same compound, the Percent Effect was 0% in assay [7]; 1.85% in assay [8]; 4.3% in assay [9]; 6.49% in assay [10]; -1.65% in assay [11].
